USP30 inh: inhibitors of human USP30 deubiquitinase | inhibition, % at 25 µM | AID 1645860, 2021 | Ubiquitin carboxyl-terminal hydrolase 30 (Homo sapiens), Q70CQ3 | purified USP30, Ub-rhodamine cleavage fluorescence | hit rate 5.3% among 47,000
Target sequence (Q70CQ3 whole entry, looked up): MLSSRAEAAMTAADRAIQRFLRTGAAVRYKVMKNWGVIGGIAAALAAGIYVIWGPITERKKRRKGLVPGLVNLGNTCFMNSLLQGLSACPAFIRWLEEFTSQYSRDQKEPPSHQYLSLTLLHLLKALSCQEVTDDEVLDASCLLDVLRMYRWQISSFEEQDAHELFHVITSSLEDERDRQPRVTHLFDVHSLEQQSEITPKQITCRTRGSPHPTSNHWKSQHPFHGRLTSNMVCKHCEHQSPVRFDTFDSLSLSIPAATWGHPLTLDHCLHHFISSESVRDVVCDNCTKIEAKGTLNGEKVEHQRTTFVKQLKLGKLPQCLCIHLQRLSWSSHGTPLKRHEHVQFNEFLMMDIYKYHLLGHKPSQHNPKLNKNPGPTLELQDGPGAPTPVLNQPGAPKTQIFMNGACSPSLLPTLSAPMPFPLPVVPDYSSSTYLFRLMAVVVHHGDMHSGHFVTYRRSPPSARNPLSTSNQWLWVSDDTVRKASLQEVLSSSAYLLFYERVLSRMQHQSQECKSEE
USP17 block: inhibitors of human USP17 deubiquitinase; Ubiquitin carboxyl-terminal hydrolase 17-like protein 5 (Homo sapiens), A8MUK1; purified USP17, Ub-rhodamine cleavage fluorescence, 3 h; inhibition, % at 50 µM; hit rate 6.5% among 47,000; AID 1645855, 2021
Large screens that a line does not name were inactive. The list is not random: actives were taken first. Their share in the collection is about 9.6%. Rule as the data show it: active = inhibition above about 30%; inactive = the rest.

COc1ccc(OC)c(NC(=O)c2ccc(-n3nnnc3SC)cc2)c1	USP17 block 80.0
O=C(Cn1c(=O)n(CCC(=O)NC2CCCC2)c(=O)c2ccccc21)Nc1ccc(Br)cc1F	none
Cc1cc(C)cc(C2(C(=O)N3C[C@H](c4ccccc4)[C@H]4COCC[C@H]43)CCOCC2)c1	none
CCOc1ccc(NC(=O)Cn2c(=O)n(CC(=O)NCc3ccc(C)cc3)c(=O)c3sccc32)cc1	USP30 inh 69.8 (no result: USP17 block)
CCOC(=O)c1cc(C#N)c(NCc2ccccc2OC)nc1-c1ccccc1	none
Cc1ccnc(NC(=O)C2c3ccccc3C(=O)N(C)C2c2cccs2)c1 (stereo not drawn)	none
Cc1cc(N2CCN(c3ncccn3)CC2)nc2ccc(NC(=O)c3cccnc3)cc12	USP17 block 34.7
CCN(C(=O)c1cc2c(s1)-c1ccccc1OC2)c1ccccc1F	none
CC(=O)NC(Cc1cccc(C)c1)C(=O)NC1CCN(C(=O)Nc2ccccc2)CC1 (stereo not drawn)	none
CSc1nc(N2CCCC2)c2sccc2n1	USP17 block 40
Cn1c2ccccc2c(=O)c2c(=O)n(-c3cccc(Cl)c3)c(-c3cccs3)nc21	USP17 block 30.4
CCc1ccc(S(=O)(=O)N2Cc3ccnn3CC(COC)C2)cc1 (stereo not drawn)	none
CC(=O)N1CCN(C(=O)NCc2ccccc2)CC2(CNC(=O)C2)C1 (stereo not drawn)	none
Cc1ccc(S(=O)(=O)N2CCCC(c3nc(-c4cccnc4)no3)C2)cc1C (stereo not drawn)	none
Cc1cc(C)cc(NS(=O)(=O)c2cc3c4c(c2)CCC(=O)N4CCC3)c1	none
COc1ccc(N(C)S(=O)(=O)c2cccc(C(=O)OC(C)C(=O)Nc3cccc(C(C)=O)c3)c2)cc1 (stereo not drawn)	none
CN(C)c1nc(C(=O)N2CCN(c3ccccc3)CC2)nc2c1cnn2C	none
O=C1COc2ccc(C(=O)COC(=O)C3(c4ccc(F)cc4)CCCC3)cc2N1	none
O=C(Cn1cc(C(=O)C2CC2)c2ccccc21)NCc1ccc2c(c1)OCO2	USP17 block 83
Cc1cccc(Nc2nc(C)c(C(=O)NCC3CCCO3)s2)n1 (stereo not drawn)	none (no result: USP17 block)
CCOc1ccc(S(=O)(=O)Nc2ccc3c(c2)CC(=O)N3CC)cc1	none
Clc1cc(Cl)c2nc(N3CCc4ccccc4C3)sc2c1	none
COc1ccccc1NC(=O)NCc1nc(-c2ccc(C(F)(F)F)cc2)no1	USP30 inh 45.6
O=C(c1cc2ccccc2o1)[C@@H]1[C@@H]2CCCN2[C@]2(C(=O)Nc3c(Cl)cccc32)[C@@]12C(=O)Nc1ccccc12	none
O=c1c2cc(Cl)ccc2ncn1Cc1csc(-c2ccccc2)n1	USP30 inh 44
Cn1cc2c(n1)C(COc1cccnc1)CN(C(=O)CC1CC1)C2 (stereo not drawn)	none
O=C(/C=C/C=C/C=C/C1CCCCC1)NC1=C[C@@](O)(/C=C/C=C/C=C/C(=O)NC2=C(O)CCC2=O)[C@@H]2O[C@@H]2C1=O	USP17 block 67.6
C=C(NC(=O)C(=C)NC(=O)c1csc(C2=N[C@@H]3c4csc(n4)[C@H]4NC(=O)c5csc(n5)[C@H]([C@](C)(O)[C@@H](C)O)NC(=O)[C@H]5CSC(=N5)/C(=C/C)NC(=O)C([C@@H](C)O)NC(=O)c5csc(n5)C3(CC2)NC(=O)[C@H](C)NC(=O)C(=C)NC(=O)[C@H](C)NC(=O)C([C@@H](C)CC)N[C@@H]2C=Cc3c(C(C)O)cc(nc3[C@H]2O)C(=O)OC4C)n1)C(N)=O (stereo partly drawn)	USP17 block 54.3
COc1ccc(-c2nnc3ccc(SCC(=O)N4CCCc5ccccc54)nn23)cc1	none
O=C(COc1ccc(F)cc1)NCc1csc(-c2ccccc2)n1	none
Cc1ccc(-c2nc3c(c(SCC(=O)NCc4ccco4)n2)COC(C)(C)C3)cc1	USP17 block 41.3
N#Cc1cccc(C(=O)Nc2ccc3c(N4CCCC4)ncnc3c2)c1	none
Cc1ccc(Nc2nc(NCc3ccco3)c3ccccc3n2)cc1	USP30 inh 60, USP17 block 82
COC(=O)c1cc(C#N)c(NCc2ccccc2)nc1C	USP17 block 58.8
COc1ccc(C2NC(=O)NC(C)=C2C(=O)OCC2CCCCC2)cc1OC (stereo not drawn)	none
Cc1ccc(-c2nc3c(c(SCC(=O)c4ccccc4)n2)COC(C)(C)C3)cc1	none
O=C(NCCc1ccncc1)c1nc(-c2cn(-c3nccs3)cn2)n2ccccc12	none
COc1cccc(C(=O)Nc2ccc3nc(N4CCN(c5ncccn5)CC4)cc(C)c3c2)c1OC	USP30 inh 85.2, USP17 block 59.4
Cc1ccc(NC(=O)c2ccn(COc3ccc(F)cc3)n2)nc1	USP17 block 59.9
COc1ccc(OC)c(-n2nnc(-c3nc(-c4ccccc4C)no3)c2C)c1	USP17 block 31.5 (no result: USP30 inh)
COCCCNC(=O)C1CCN(c2nc3cccnc3n(Cc3ccc(C)cc3)c2=O)CC1	none
Cc1c(C(=O)Nc2cccc(C(F)(F)F)c2)cnn1-c1ccccn1	USP17 block 55
Cc1nc2cc(-c3sccc3-n3c(C)ccc3C)[nH]n2c(=O)c1C	none
Cn1c(=O)c2c(SCC(=O)N3CCCC3)nc(-c3cccc(Cl)c3)nc2n(C)c1=O	none
COc1cc(NC(=O)Cc2cn3ccccc3n2)cc(OC)c1	none
c1ccc(-c2cc(CC3(NC4CCC4)COC3)no2)nc1	none (no result: USP17 block)

Screens: PubChem BioAssay, Buhrlage Lab, Dana-Farber Cancer Institute and Novartis Institutes for BioMedical Research (Cambridge, Mass)
